Screens: PubChem BioAssay, National Center for Advancing Translational Sciences (NCATS)
Sampled rows, rich in hits. Any-hit rate of the full collection: about 21%.
Shiga toxin inh – inhibitors of Shiga toxin in Vero cells; Vero cells, Shiga toxin protein synthesis inhibition reporter; inhibition, % at 38.7 µM; 290,000 compounds, 9.2% hits; in the data active = inhibition mostly above about 28%, no sharp cut-off; inactive = mostly below about 43%; note: 0% is about no effect
NS1 inh – inhibitors of influenza NS1 protein function; Potency, µM (series often up to 46.1 µM), for inactives: top-dose activity, positive = more growth; 270,000 compounds, 0.4% hits; calls by dose curve; note: potency is the fitted concentration of half-maximal effect; actives are rising curves; nearly all actives have a fitted effect of over 50% in size
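Read-out: OD600 growth recovery of NS1-expressing budding yeast. Cells grown overnight at 30C in -URA glucose medium, washed, resuspended and diluted 1:100 in 2% galactose assay medium, pH 6.0. Same strain lacking NS1 served as positive control.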
Pf growth 48h – inhibits P. falciparum growth in the first generation, 48 h | P. falciparum luciferase growth in erythrocytes, 48 h | Potency, µM (titrated, usually from 28.7 µM), without a hit: at the highest dose activity change, negative = inhibition, hits mostly inhibitors | 310,000 compounds, 5.9% hits | AID 504832; note: potency is the fitted concentration of half-maximal effect; % is set by controls: 0 for no effect and ±100 for the full control effect
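Cell-based growth assay: transgenic P. falciparum expressing firefly luciferase, cultured in red cells within RPMI 1640 containing 0.5% w/v Albumax, 24 mM bicarbonate and gentamycin. A drop in luciferase activity indicates inhibition.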
CHX counter – counter-screen for Shiga toxin inhibitors: cycloheximide protein synthesis inhibition; cell reporter, cycloheximide protein synthesis inhibition counterscreen; max response, %; 300,000 compounds, 12% hits; AID 2314; in the data active = max response mostly above about 13%, no sharp cut-off; inactive = mostly below about 14%; note: read at 38.3 µM for the half of the compounds with a filed dose; 0% is about no effect
Pf growth 96h – P. falciparum growth inhibition at 96 hour, primary screen for plastid delayed-death inhibitors; 320,000 compounds, 6.9% hits; P. falciparum luciferase reporter growth, 96 h; Potency, µM (doses to about 28.7 µM), without a hit: top-dose activity change, negative = inhibition, actives largely listed as inhibitors; note: potency is the fitted concentration of half-maximal effect; % is set by controls: 0 for no effect and ±100 for the full control effect
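Parasite growth measured via integrated firefly luciferase reporter in P. falciparum. Infected erythrocytes at 2% hematocrit, 0.05% parasitemia final were treated 96 hours at 37 C under 5% CO2, and luminescence was read.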
* = called active by the depositor; i = inactive; ? = inconclusive; nt = no result given; [ ] = another dose, or the depositor's remark. Unless noted, calls come from the whole dose curve; as a rule, active = well fitted inhibition curve with a large enough effect; inconclusive = small, poorly fitted or top-dose-only effect, or another doubt; inactive = no such curve, though single readings can be large or run the other way.

SMILES	Shiga toxin inh	NS1 inh	Pf growth 48h	CHX counter	Pf growth 96h
CCC(Oc1ccc(C)cc1)C(=O)Nc1ccc(S(=O)(=O)Nc2cc(C)on2)cc1 (stereo unspecified)	-11.2	18.2%	7.8%	-6.4	8.28µM*
CCOc1ccc(C(C(=O)NCC2CCCO2)N(CCc2cccc(C)c2)C(=O)c2snc(C(N)=O)c2N)cc1 (stereo unspecified)	24.8	13.7%	9.28µM*	-0.7	-0.8%
CCOc1ccc(CCNC(=O)CN2CCN(Cc3ccccc3F)C2=O)cc1OCC	-3.8	1.1%	?	-3.2	1.47µM*
O=C(Nc1cccc([N+](=O)[O-])c1)N1CCCc2ccccc21	74.4*	-9.8%	-22.2%	48.3*	-13.1%
O=C(CCc1nnc(C2(c3ccc(Cl)cc3)CCC2)o1)N1CCCC1	74.7*	1.2%	-0.3%	25.0*	0.3%
Cc1ccc(Oc2ccc(NC(=O)CCC(=O)OCC(=O)c3cccs3)cc2)cc1C	32.6	-31.8%	12.7%	16.9*	1.2%
CCCCCC(=O)NC(=S)Nc1cccc(C(C)=O)c1	32.3*	1.2%	32.3%	22.6*	?
O=c1c2[nH]c3ccc(F)cc3c2nc2n1CCCS2	54.1*	nt	54.4%	25.4*	-0.8%
CC(=O)N1CCN(CC(=O)Nc2ccc([N+](=O)[O-])cc2Br)CC1	3.8	nt	13.1%	5.0	-15.7%
CC1(C(=O)N(CC(=O)NC2CCCC2)Cc2ccco2)CC(=O)N=C2C=CC=CN21 (stereo unspecified)	-6.0	-4.4%	3.2%	-6.1	?
CCC(=O)NC(=S)Nc1cccc(C(C)=O)c1	-3.0	4.7%	2.4%	1.1	37.5%
O=C(O)CCCCn1cnc2c(=S)nc[nH]c21	nt	0.4%	nt	nt	nt
C=C1c2ccccc2O[C@H](C(=O)OCC)C1OC (mixture of isomers)	i	nt	nt	-0.7	nt
CC(C)C(=O)Nc1cccc(NC(=S)NC(=O)c2ccc3c(c2)OCO3)c1	-19.7	-13.0%	?	-2.7	-38.0%
COC(=O)C1=C(C)N(C)C(=S)NC1c1ccc(OC)cc1OC (stereo unspecified)	10.3	-4.7%	-10.9%	2.0	8.9%
Cc1cc(C(=O)CSc2ccc3c(c2)OCCO3)c(C)n1C1CC1	92.0*	-9.7%	98.8%	66.8*	77.3%
Cc1cc(=O)n2[nH]c(-c3ccsc3-n3c(C)ccc3C)cc2n1	8.7	7.7%	73.3%	32.6	6.57µM*
CCc1ccc(S(=O)(=O)/N=C2\C=CC(=O)c3ccccc32)cc1	-7.8	nt	2.33µM*	1.0	?
CC1CCN(C(=O)CSc2nc(=O)n3ccccc3n2)CC1	nt	nt	4.2%	nt	-15.5%
COC(=O)CN1C(=S)N(c2ccc(F)cc2)C(=O)C1CC(=O)Nc1ccc(F)cc1 (stereo unspecified)	11.3	1.4%	10.4µM*	-2.3	?
CN(CC(=O)Nc1ccccc1Cl)C(=O)c1cccc(S(=O)(=O)N2CCN(c3ccc(F)cc3)CC2)c1	139.4*	-47.3%	-16.4%	58.2*	?
Cc1ccc(NC(=O)CSc2nc3ccccc3c3nc(CCc4c(C)n[nH]c4C)nn23)cc1F	-9.3	24.8%	nt	-2.0	?
Cc1cc(NCc2ccccn2)n2ncc(-c3ccc(Cl)cc3)c2n1	47.5*	-6.0%	33.4%	29.4*	35.6%
COc1ccc(Cl)cc1Nc1nc(N)c2ccccc2n1	nt	-67.0%	9.28µM*	25.0*	?
CCN1CCN(C(CNS(=O)(=O)c2ccccc2)c2cccnc2)CC1 (stereo unspecified)	-8.8	2.3%	6.2%	-1.2	29.3%
SMILES	Shiga toxin inh	NS1 inh	Pf growth 48h	CHX counter	Pf growth 96h
Cc1cc2cc(CNC(=S)Nc3ccc(OC(F)F)cc3)ccc2[nH]1	-3.6	?	-26.0%	-3.0	-13.2%
CN(C)c1ccc(C2NC(=O)c3ccccc3N2)cc1 (stereo unspecified)	65.8*	-12.1%	101.0%	46.4*	-1.4%
COCCNC(=O)/C(C#N)=C/c1cc(C)n(C2CCCCC2)c1C	69.4*	nt	72.8%	28.5*	0.0%
CCn1ncc(C(=O)Nc2ccccc2C)c1C	27.3	0.1%	7.4%	-0.5	4.1%
CCOC(=O)C1CCN(C(=O)C2CCC(=O)N(CC3CCCCC3)C2)CC1 (stereo unspecified)	-4.3	2.4%	-3.4%	-1.2	?
Cc1nn(-c2ccccc2)c(Cl)c1/C=N/Nc1ccc(S(=O)(=O)Nc2ccccc2C(=O)O)cc1[N+](=O)[O-]	-9.2	?	?	7.4	?
Nc1nc(CN2CCCCCC2)nc(Nc2ccccc2)n1	-5.3	14.7%	3.6%	-0.7	?
Cc1ccc(C(=O)NC(=O)OCCn2c(C)cnc2[N+](=O)[O-])cc1	47.2	nt	0.0%	17.0	-25.3%
CCc1cccc(NC(=O)CN(c2ccc(C)cc2)S(=O)(=O)c2c(C)noc2C)c1	-10.4	6.1%	?	-5.2	?
CCN1CCN(c2ccc(NC(=O)c3ccccc3F)cc2Cl)CC1	115.4*	nt	109.0%	19.3*	-13.5%
CCOC(=O)Cc1csc(NC(=O)CCN2C(=O)c3cccc([N+](=O)[O-])c3C2=O)n1	-9.7	3.7%	9.1%	-4.7	13.1µM*
CC(=N)c1c(O)c2ccccc2oc1=O	53.1*	-64.5%	53.4%	25.6*	43.9%
CC(=O)Nc1ccc(OCC(O)Cn2nc(C)c(C)c2C)cc1 (stereo unspecified)	-6.6	5.2%	17.4%	-5.1	10.4µM*
CCOc1ccc(NC(=O)COc2nsnc2N2CCCCC2)cc1	-19.4	-2.8%	-4.6%	-4.5	11.7µM*
Cc1cc(NC(=O)COc2ccccc2C)ccc1NC(=O)c1ccco1	-5.6	-21.8%	?	-4.7	-1.0%
Cn1cccc1C(=O)OCc1ccc(F)cc1	50.2	-2.2%	37.1%	18.8*	24.4%
CCC(C)C(=O)Nc1cccc(SC)c1 (stereo unspecified)	56.1	3.4%	36.4%	16.4*	20.7%
Cc1nnsc1C(=O)Nc1cc(Cl)ccc1Cl	-1.7	0.3%	-13.7%	-5.1	-28.7%
CCOc1ccc(-c2cccc(NS(=O)(=O)c3ccc([N+](=O)[O-])cc3)c2)nn1	nt	nt	-14.8%	nt	?
COc1cc(NC(=O)c2cc3sccc3n2C)cc(OC)c1	80.6*	-48.6%	159.2%	29.7*	?
C=CCC1NS(=O)(=O)OCC1C(C)C (stereo unspecified)	-6.1	-15.8%	25.1%	-1.7	-17.8%
COc1cccc(N/C(N)=N/c2nc(C)cc(=O)[nH]2)c1	-3.7	-2.2%	37.0%	-4.0	0.3%
COc1ccc(S(N)(=O)=O)cc1C(=O)OCCCC(=O)c1ccccc1	nt	nt	?	nt	14.7µM*
COC(=O)c1nn(-c2ccc(Oc3ccccc3)cc2)c(=O)cc1O	14.7	nt	-0.1%	8.5	-3.2%
O=C(NCc1ccco1)Nc1ccc2nsnc2c1	42.0	1.0%	41.0%	30.4*	-21.6%
COc1ccc(CN(C)c2nc(-c3cccnc3)nc3ccccc23)cc1OC	15.3	2.8%	15.9%	9.9	19.0%
Cc1cc(NC(=O)c2ccco2)ncc1NC(=O)CCc1ccccc1	33.4	0.1%	7.0%	28.0*	nt
O=C(NNC(=S)NC(=O)c1ccccc1)c1cccc([N+](=O)[O-])c1	5.6	-80.1%	nt	15.2	-27.2%
Cc1ccc(SC(C)C(=O)N2CCCC2)cc1 (stereo unspecified)	14.6	-0.1%	?	-4.9	nt
